Assay [1] deals with Falciformispora senegalensis CBS197.79. In words: growth relative to untreated control; higher = less inhibition, active = 20 or less. The procedure, abridged:
(§1)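 Growth was expressed as metabolic activity relative to the untreated growth control, with both corrected using a blank of medium plus dye. Hyphal fragments of M. mycetomatis MM55 or F. senegalensis CBS197.79 were suspended to 68–72% transmission at 660 nm in colourless RPMI 1640 containing L-glutamine and MOPS. In 96-well plates they were exposed to compound at 100 or 25 µM for 7 days at 37 °C, and viability was read with MTS (2 h, 490 nm) or resazurin (600 nm).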

In assay [2] the test system is Madurella mycetomatis MM55. The description is as above. The procedure, abridged: as §1

Values without a mark were called inactive.

Turning to `CCn1cnc2c(N3CCCC(c4ccncc4)C3)ncnc21` (stereo not given), the growth is 99.7% in assay [1] (25 µM), 94.6% in assay [1] (100 µM), 84.4% in assay [2] (25 µM) and 62.5% in assay [2] (100 µM).

As to `Cc1cccnc1Nc1cn2cc(-c3cccc(OCC(F)(F)F)n3)ccc2n1`, the growth in assay [1] (25 µM) is 96.5%; in assay [1] (100 µM), 86.9%; in assay [2] (25 µM), 119%; in assay [2] (100 µM), 8.06% (active).

In the case of `COc1cccc2c1CCCC2CCCN1CCN(C2CCCCC2)CC1` (stereo not given), the growth in assay [1] (25 µM) is 101%; in assay [1] (100 µM) it was 103%; in assay [2] (25 µM) it was 75.4%; in assay [2] (100 µM), 68.7%.

Consider `CC(C)N1CCN(c2ccc(OC[C@H]3CO[C@](Cn4cncn4)(c4ccc(Cl)cc4Cl)O3)cc2)CC1`, for which the growth in assay [1] (25 µM) was 20.1%; in assay [1] (100 µM), 7.6% (active); in assay [2] (25 µM), 3.57% (active); in assay [2] (100 µM) it was 2.95% (active).

`C[C@H](NC(=O)c1cc2ccc(Cl)cc2n1C)c1ccccc1`: the growth in assay [1] (25 µM) is 93.6%; in assay [1] (100 µM), 81.7%; in assay [2] (25 µM), 99.6%; in assay [2] (100 µM) it was 81.1%.

For the compound `NC1CCc2nc(-c3cccnc3)nc(Nc3ccc(C(F)(F)F)cc3)c2C1` (stereo not given), the growth was 102% in assay [1] (25 µM), 13.8% (active) in assay [1] (100 µM), 71.4% in assay [2] (25 µM) and 5.34% (active) in assay [2] (100 µM).

On to `Cc1nc(NC2(c3ccc(C#N)cc3)CC2)nc(NCC2COC2)c1C`, for which the growth in assay [1] (25 µM) was 97.1%; in assay [1] (100 µM), 96.2%; in assay [2] (25 µM), 87.8%; in assay [2] (100 µM), 22.3%.

For `O=C1NCCN1CCN1CCC(c2cn(-c3ccc(F)cc3)c3ccc(Cl)cc23)CC1`, the growth was 7.42% (active) in assay [1] (25 µM), 19.4% (active) in assay [1] (100 µM), 5.95% (active) in assay [2] (25 µM) and 4.92% (active) in assay [2] (100 µM).

Take `CN1CCN(c2ccc(C(=O)NCc3cnc(C#N)nc3NCC(C)(C)C)cc2)CC1`: the growth in assay [1] (25 µM) is 102%; in assay [1] (100 µM) it was 18.9% (active); in assay [2] (25 µM) it was 72.9%; in assay [2] (100 µM), 3.97% (active).

Regarding `CN(C)c1ncc2nc(Nc3cc(Cl)cc(C(F)(F)F)c3)n(C3CCNCC3)c2n1`, the growth in assay [1] (25 µM) was 102%; in assay [1] (100 µM), 99.5%; in assay [2] (25 µM), 86.2%; in assay [2] (100 µM), 5.43% (active).

Consider `Cn1ccnc1SCC(=O)Nc1ccc(C(=O)Nc2ncccc2O)cc1`, for which the growth in assay [1] (25 µM) is 87.2%; in assay [1] (100 µM), 79.4%; in assay [2] (25 µM), 102%; in assay [2] (100 µM), 64.9%.

As for `Cc1ccc(C)c2sc(N(CCCn3ccnc3)C(=O)c3ccco3)nc12`, the growth in assay [1] (25 µM) was 38.5%; in assay [1] (100 µM), 30%; in assay [2] (25 µM) it was 5.97% (active); in assay [2] (100 µM), 7.8% (active).

Take `CO[C@@H](C(=O)N1Cc2[nH]nc(NC(=O)c3ccc(N4CCN(C)CC4)cc3)c2C1)c1ccccc1`: the growth in assay [1] (25 µM) is 103%; in assay [1] (100 µM), 102%; in assay [2] (25 µM), 94%; in assay [2] (100 µM), 77.7%.

Turning to `CC(=O)c1nn(-c2c(Cl)cc(C(F)(F)F)cc2Cl)c(N)c1S(C)=O` (stereo not given), the growth in assay [1] (25 µM) was 94.6%; in assay [1] (100 µM) it was 83.2%; in assay [2] (25 µM), 119%; in assay [2] (100 µM) it was 107%.

Consider `Cc1cc(C)c(Nc2ccnc(Nc3ccc(C#N)cc3)n2)c(C)c1`, for which the growth in assay [1] (25 µM) was 103%; in assay [1] (100 µM), 99.4%; in assay [2] (25 µM), 92.4%; in assay [2] (100 µM) it was 86.6%.

`Cc1ccc(-c2ccc(C3(CN)CCOCC3)cc2)cn1`: the growth in assay [1] (25 µM) was 59%; in assay [1] (100 µM) it was 25.4%; in assay [2] (25 µM), 41.4%; in assay [2] (100 µM), 6.97% (active).

Take `CCCC(CCC)C(=O)O`: the growth in assay [1] (25 µM) is 112%; in assay [1] (100 µM), 106%; in assay [2] (25 µM), 76%; in assay [2] (100 µM), 79.4%.

For `C[C@@H](O[C@H]1OCCN(Cc2n[nH]c(O)n2)[C@H]1c1ccc(F)cc1)c1cc(C(F)(F)F)cc(C(F)(F)F)c1`, the growth in assay [1] (25 µM) is 104%; in assay [1] (100 µM) it was 103%; in assay [2] (25 µM), 89.8%; in assay [2] (100 µM), 5.09% (active).

In the case of `O=C(Nc1ncccc1O)c1ccc(S(=O)(=O)NCCc2cccs2)cc1`, the growth is 88.7% in assay [1] (25 µM), 88.7% in assay [1] (100 µM), 128% in assay [2] (25 µM) and 70.6% in assay [2] (100 µM).

In the case of `Cc1cc(Nc2cn3cc(-c4cnn(C(F)F)c4)ccc3n2)nc(C)n1`, the growth is 94.1% in assay [1] (25 µM), 83.8% in assay [1] (100 µM), 95.2% in assay [2] (25 µM) and 58.6% in assay [2] (100 µM).

`N#C/C(C(=O)c1ccccc1Cl)=C1\NC(c2ccccc2)=CS1`: the growth in assay [1] (25 µM) is 90.5%; in assay [1] (100 µM) it was 100%; in assay [2] (25 µM), 79.7%; in assay [2] (100 µM), 45.4%.

On to `C[C@H]1O[C@@H](O[C@H]2[C@@H](O)C[C@H](O[C@H]3[C@@H](O)C[C@H](O[C@H]4CC[C@@]5(C)[C@H](CC[C@@H]6[C@@H]5CC[C@]5(C)[C@@H](C7=CC(=O)OC7)CC[C@]65O)C4)O[C@@H]3C)O[C@@H]2C)C[C@H](O)[C@@H]1O`, for which the growth was 99.1% in assay [1] (25 µM), 98% in assay [1] (100 µM), 94.5% in assay [2] (25 µM) and 73.2% in assay [2] (100 µM).

Take `FC(F)(F)c1cc(Cl)cc(Nc2nc3cnc(NCC4CC4)nc3n2C2CCNCC2)c1`: the growth in assay [1] (25 µM) was 95%; in assay [1] (100 µM), 17.6% (active); in assay [2] (25 µM), 53.7%; in assay [2] (100 µM) it was 4.76% (active).

On to `COc1ccc(CCN(Cc2cccs2)C(=O)c2cc3sccc3n2C)cc1OC`, for which the growth was 97.9% in assay [1] (25 µM), 113% in assay [1] (100 µM), 5.66% (active) in assay [2] (25 µM) and 31.3% in assay [2] (100 µM).

Take `O=S(=O)(NCC1(O)CCOc2ccccc21)c1ccccc1F` (stereo not given): the growth in assay [1] (25 µM) was 85.9%; in assay [1] (100 µM), 113%; in assay [2] (25 µM), 101%; in assay [2] (100 µM), 102%.

For the origin of these results see the supplement of paper PMC11172423.
